Hits are enriched below; roughly 19% of the tested compounds scored in any of these assays.
DT40 TDP1 CPT: DT40-hTDP1 cell growth loss with CPT; chicken DT40 Tdp1-/-;hTDP1 cells + 20 nM CPT, ATP luminescence, 48 h; Potency, µM (doses to about 46.2 µM), for inactives: at the top dose activity change, negative = growth inhibition, most hits filed as inhibitors; 420,000 compounds, 12% hits; AID 686979; also: potency is read from the fitted curve at half-maximal effect; % is scaled to controls: 0 for no effect and ±100 for the full control effect; nearly all actives have a fitted effect of over 55% in size
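Chicken DT40 Tdp1-/- cells stably complemented with human TDP1 were seeded at 400 cells/well in medium containing 20 nM camptothecin, exposed to pin-transferred compounds, and grown at 37 °C for at least 48 hr. Viability was read as ATP luminescence.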
TDP1 block: TDP1 (human) enzyme inhibition | Q9NUW8 | recombinant TDP1, AlphaScreen DNA substrate cleavage | Potency, µM (doses to about 130 µM), for inactives: at the top dose activity change, negative = inhibition, actives largely listed as inhibitors | 350,000 compounds, 0.28% hits | AID 485290; also: potency is read from the fitted curve at half-maximal effect; % is scaled to controls: 0 for no effect and ±100 for the full control effect; nearly all actives have a fitted effect of over 40% in size
Target sequence (Q9NUW8 whole entry, looked up): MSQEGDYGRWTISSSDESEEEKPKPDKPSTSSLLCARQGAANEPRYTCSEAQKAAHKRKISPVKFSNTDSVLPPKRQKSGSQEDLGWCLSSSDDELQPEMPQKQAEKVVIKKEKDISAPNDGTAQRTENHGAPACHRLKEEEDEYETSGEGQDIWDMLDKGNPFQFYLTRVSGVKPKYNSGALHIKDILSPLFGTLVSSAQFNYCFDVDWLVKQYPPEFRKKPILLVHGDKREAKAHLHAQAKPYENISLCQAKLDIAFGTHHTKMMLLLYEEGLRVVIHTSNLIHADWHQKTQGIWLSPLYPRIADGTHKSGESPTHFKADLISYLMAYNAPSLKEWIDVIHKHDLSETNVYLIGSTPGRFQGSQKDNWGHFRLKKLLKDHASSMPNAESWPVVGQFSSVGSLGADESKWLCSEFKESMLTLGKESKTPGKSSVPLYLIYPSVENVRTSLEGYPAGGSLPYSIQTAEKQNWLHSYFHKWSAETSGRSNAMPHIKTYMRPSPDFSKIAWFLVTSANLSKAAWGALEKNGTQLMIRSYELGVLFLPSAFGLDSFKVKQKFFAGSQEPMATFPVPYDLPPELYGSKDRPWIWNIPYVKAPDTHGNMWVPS
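Recombinant E. coli-expressed Tdp1 (1 nM) preincubated with compound 15 min at RT, then 5'-biotin/3'-phosphotyrosine-FITC DNA substrate (15 nM) added for 5 min. AlphaScreen beads (10 ug/ml) added, 10 min RT; tyrosine-FITC cleavage read as signal loss.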
DT40 TDP1 no CPT: qHTS for Inhibitors of human tyrosyl-DNA phosphodiesterase 1 (TDP1): qHTS in cells in absence of CPT; DT40 Tdp1-/- hTDP1 cells, no CPT, ATP luminescence, 48 h; Potency, µM (highest dose often 46.2 µM), without a hit: at the highest dose activity change, negative = growth inhibition, hits mostly inhibitors; 420,000 compounds, 15% hits; also: potency is read from the fitted curve at half-maximal effect; % is scaled to controls: 0 for no effect and ±100 for the full control effect; nearly all actives have a fitted effect of over 55% in size
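Seeded 400 DT40-hTDP1 cells/well (vehicle DMSO, no 20 nM CPT); pinned compounds; ≥48 hr at 37 °C; CellTiter-Glo luminescence as viability measure.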
IL1B secr inh: inhibitors of inflammasome signaling (IL-1 beta secretion). THP-1 LPS/ATP IL-1B secretion, AlphaLISA, 16 h; hits give low values. activity change, % at 57.5 µM. 360,000 compounds, 4.7% hits. AID 743279; in the data active = activity change below about -50%; inconclusive = mostly about -30% to -49%; also: % is scaled to controls: 0 for no effect and ±100 for the full control effect
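Secreted IL-1B measured by AlphaLISA bead assay after 16 h compound exposure of THP-1 cells; compounds (final up to 57.5 uM) added 1 h before LPS (250 ng/mL) and ATP (1.25 mM) stimulation; lower signal means less secretion.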
TGFb SMAD3 inh: blocks TGF-b signaling | AID 588855 | 410,000 compounds, 1.2% hits | HepG2 CAGA-GFP TGF-b/SMAD3 reporter, GFP fluorescence, 18 h; TGF-beta stimulated, 500 pg/mL final | Potency, µM (titrated, usually from 46.1 µM), for the others: top-dose activity, negative = inhibition, most hits filed as inhibitors; also: potency is read from the fitted curve at half-maximal effect; % is scaled to controls: 0 for no effect and ±100 for the full control effect; nearly all actives have a fitted effect of over 65% in size
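First, reporter cells (HEPG2 CAGA-GFP) rested 2 h at 37 degrees C. Next, compounds were pinned in and TGF-beta added to 500 pg/mL final. After 18 h, GFP was imaged per cell and summed per well.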
HepG2 tox: counter-screen for TGF-b inhibitors: cytotoxicity in HepG2 cells. 410,000 compounds, 0.76% hits. AID 588856. HepG2 CAGA-GFP viability, ATP luminescence, 18 h. Potency, µM (series often up to 46.1 µM), for inactives: top-dose activity change, negative = cytotoxicity, hits mostly cytotoxic; also: potency is read from the fitted curve at half-maximal effect
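CellTiter-Glo luminescence gave cytotoxicity after 18 hours at 37 degrees C. The cells were HepG2 CAGA-GFP in 1% FBS DMEM, stimulated with 500 pg/mL TGF-beta after compound addition. %Activity was normalised to no-cell wells (complete cell-killing) and DMSO (no toxicity), and curves were fitted and classified.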
Starred values were filed as active, the others as inactive; ? = inconclusive; nt = no result given; [ ] = another dose, or the depositor's remark. Unless noted, calls follow the shape of the dose curve; as a rule, active = well fitted curve in the direction sought with a large enough effect; inconclusive = small, poorly fitted or top-dose-only effect, or another doubt; inactive = no such curve, though single readings can be large; an effect the other way counts as inactive or inconclusive.

SMILES | DT40 TDP1 CPT | TDP1 block | DT40 TDP1 no CPT | IL1B secr inh | TGFb SMAD3 inh | HepG2 tox
Cc1c2cnn(CC(=O)NC(C)C)c(=O)c2c(C)n1Cc1ccccc1Cl | ? | 10% | ? | nt | ? | -24%
COc1cccc(NC(=O)C2CC2(c2cccc(OC)c2)c2cccc(OC)c2)c1 (centres undefined) | ? | 0% | ? | -19 | -26% | -11%
CCCOc1ccc(-c2cn3ccccc3n2)cc1[N+](=O)[O-] | ? | 5% | 15µM* | -24 | -11% | -38%
CCN1CCN(c2c(S(=O)(=O)c3ccc(C)c(C)c3)cnc3cc(OC)c(OC)cc23)CC1 | 15µM* | -1% | ? | nt | -5% | -30%
CC(CN1CCCCC1)OC(=O)COc1ccc(Br)cc1 (centres undefined) | 3% | 5% | 23% | ? | -5% | -28%
COC(=O)c1ccc(OC)c(CSc2nnc(-c3ccc(C(C)(C)C)cc3)o2)c1 | 16µM* | -7% | 21µM* | -3 | -8% | -21%
CCN(CC)c1nc(-c2ccc(C(C)(C)C)cc2)nc2ccccc12 | 23µM* | 5%[2.28 µM] | ? | nt | 11% | 1%
O=C(Nc1cccc(C(F)(F)F)c1)C1Cc2c(-c3ccccc3Oc3ccccc3)ccnc2O1 (centres undefined) | 23µM* | nt | 16µM* | -23 | ? | -7%
Cc1nc2c3ccccc3nc(NNC(=O)CCC(=O)N3CCN(c4cccc(Cl)c4)CC3)n2n1 | ? | 13% | ? | nt | ? | -27%
CSc1ccc(Nc2nn(-c3ccc(OC(F)(F)F)cc3)nc2C(C)=O)cc1 | -7% | 7% | -6% | nt | 1% | 1%
CN1CCC(Oc2ccc(Sc3ccccc3)cc2)CC1 | ? | 0% | 23µM* | -55* | -6% | -20%
COc1ccc(OC)c(NC(=O)CCc2c(C)nc3c(-c4ccccc4)c(C)nn3c2C)c1 | ? | 8% | 21µM* | nt | ? | -10%
NC(=O)CC(NC(=O)c1cccc(Br)c1)c1ccc(N2CCC(N3CCCCC3)CC2)c([N+](=O)[O-])c1 (centres undefined) | -6% | nt | -2% | -5 | ? | -1%
CN1CCN(c2ccc(CNC(=O)C3Cc4c(-c5cccc(F)c5)ccnc4O3)cc2)CC1 (centres undefined) | ? | nt | 21µM* | ? | 3% | -30%
CCN1CCN(c2ccc(NC(=O)CCc3c(C)nc4c(-c5ccccc5)c(C)nn4c3C)cc2)CC1 | ? | 5% | 16µM* | -62* | ? | -15%
CCN(CC)CCCNc1ccc2ncn3c4ccc(O)cc4c(=O)c1c23 | 0.15µM* | nt | 0.15µM* | -93* | 16% | -29%
CSCCC(NC(=O)C1CCCCC1)C(=O)Nc1ccc(F)c(Cl)c1 (centres undefined) | ? | -3% | -27% | nt | ? | -15%
Cc1coc2cc3oc(=O)c(CCC(=O)N4CCC(C(=O)O)(c5ccccc5)CC4)c(C)c3cc12 | -1% | nt | -4% | 45 | -14% | -25%
CC(=O)Nc1ccc(Nc2cc(C)c3ccccc3n2)cc1 | ? | nt | ? | -92* | ? | -21%
O=C(CCc1nnc2ccc(NCc3ccco3)nn12)Nc1ccc(F)cc1 | -4% | 5% | 0% | -6 | 10% | -9%
COc1cccc(Nc2nc3ccccc3nc2NS(=O)(=O)c2cccs2)c1 | 9.2µM* | 4% | 10µM* | ? | -13% | -43%
O=C(Nc1ccccc1N1CCCC1)c1cccc(-c2cc3ccccc3oc2=O)c1 | ? | -3% | 21µM* | -1 | 0% | 2%
CCOC(=O)c1c(C)c(C(=O)N2CCc3ccccc3C2)c(C)n1CC | ? | 9% | 26µM* | 17 | -27% | -40%
O=C(Nc1cccs1)Nc1ccc(F)cc1F | 23µM* | 11% | 15µM* | -11 | -21% | -33%
COC(=O)c1cc(NC(=O)c2nn(C)c3c2CSc2ccccc2-3)cc(C(=O)OC)c1 | 6% | 9% | 5% | nt | -3% | 7%
SMILES | DT40 TDP1 CPT | TDP1 block | DT40 TDP1 no CPT | IL1B secr inh | TGFb SMAD3 inh | HepG2 tox
Cc1cccc(C(=O)OCCN2CCOCC2)c1 | 6% | nt | -2% | 9 | -2% | 0%
COc1cccc(-c2cncnc2NCCc2c[nH]c3ccc(OC)cc23)c1 | 23µM* | nt | 21µM* | nt | nt | nt
CNCC(=O)NCC(=O)N[C@@H](Cc1ccccc1)C(=O)N[C@@H](CC(C)C)C(=O)O | -17%[4.12 µM] | -7% | -15%[4.12 µM] | nt | nt | nt
Cc1ccc(S(=O)(=O)N(C(=O)c2ccncc2)c2ccc3oc4c(c3c2)CCCC4)cc1[N+](=O)[O-] | -2% | 8% | -8% | 9 | ? | -4%
Cc1nonc1NC(=O)CSc1nc(C2CCCCC2)nc2ccccc12 | 29µM* | -2% | 23µM* | -74* | 0% | -23%
O=S(=O)(c1ccc(Cl)cc1)N1CCN(Cc2ccncc2)CC1 | ? | -1% | ? | 1 | 12% | -12%
CCOC(=O)c1ccc(N2C(=O)c3n[nH]c(C)c3C2c2ccc(O)cc2)cc1 (centres undefined) | -20% | 3% | ? | 15 | -4% | 4%
COc1ccc(-c2cc(C(F)(F)F)nc(SCC(=O)N3CC(C)OC(C)C3)n2)cc1OC (centres undefined) | -17% | 2%[56.1 µM] | 1% | -11 | 7% | -8%
Oc1ccc(CN2CCN(Cc3ccccc3)CC2)c2cccnc12 | 21µM* | 0% | ? | 98 | ? | -55%
